This passage reports inhibition results from PubChem BioAssay AID651702 (NMMLSC, 2012).

As a reminder, the inhibition is the change of the read-out against control, counted positive when it falls.

Where “and” joins values, the source holds several entries; their conditions need not be identical. Equal entries are not always repeated. The campaign covered roughly 360,000 compounds. About 2,400 (0.67%) were called active.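 The calls were made as follows: active = inhibition above about 55% (limit read from the data); inconclusive = no clear call, values can overlap the other calls; inactive = the rest.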 Only a selection was taken, and actives are over-represented in it overall.

This assay in a line: LAMP-1 surface exposure blockers, TALL-104 cells – cell-based, flow cytometry, MLPCN library, primary screen (AID 651702). The following applies: TALL-104 LAMP-1 surface exposure, at 10 µM, hits give high values, cells stimulated with thapsigargin and PMA. Background: Flow cytometry measures light scatter and fluorescence of single cells or particles in a stream.
For the molecule `CCCCc1ccc(NC(=S)NCCCN2CCOCC2)cc1`, the inhibition is 67% (active).
To `COc1ccc(C(O)C(O)(C(=O)OC(C)C)c2ccc(C)cc2)cc1` (stereo not drawn) belongs -2.2% (inactive); to `CCOc1ccc(CCNC(=O)C2CCN(c3ccc(N4CCOCC4)nn3)CC2)cc1OCC`, -0.7% (inactive).
For `C[C@H](CO)N1C[C@H](C)[C@@H](CN(C)Cc2ccc3c(c2)OCO3)OCc2cnnn2CCCC1=O` the value was 2.5% (inactive); for `COc1ccc(/C=C(\C#N)c2c[nH]c3ccccc23)cc1`, 90.4% (active).
`NC(=O)CCCC1=NS(=O)(=O)c2ccccc2N1`: the inhibition is -3.9% (inactive).
To `CCCN(CC1CC1)C(=S)NC(=O)c1ccccc1Br` belongs -2.1% (inactive); to `CCCCN(CCCC)CC(O)Cn1c2ccccc2c(=O)c2ccccc21` (stereo not drawn), 11.9% (inactive); to `O=C(COc1coc(CN2CCN(c3ccccc3)CC2)cc1=O)Nc1ccccc1F`, 10.5% (inactive).
For `COc1cc(/C=C2/C(=O)ON=C2C)ccc1OCc1ccccc1F` the value was 60.6% (active); for `Cc1nc(-c2ccc(Cl)cc2)sc1C1(C)CC(c2ccc(Br)cc2)=NO1` (stereo not drawn), 56.1% (active).
To `CCCCn1nnnc1C1(C)CCC(=O)N1Cc1ccc(OC)c(OC)c1` (stereo not drawn) belongs -1.7% (inactive); to `CCOc1cc(/C=N/NC(=O)c2c(C)nc3ccc(Cl)cn23)ccc1O`, 3.8% (inactive).
As for `Cc1cccc(C)c1NC(=O)N1CC(C)OC(C)C1` (stereo not drawn), the inhibition is -0.4% (inactive).
To `CCCCNC(=O)C(C)N(CCN(C)C)C(=O)CCCN1C(=O)NC(c2ccc(Cl)cc2)C(C(=O)OCc2ccccc2)=C1C` (stereo not drawn) belongs 65.1% (active).
For `CC(C)C(=O)NCc1cc(-c2ccc(Cl)cc2)no1` the value was 0.2% (inactive); for `CCOC(=O)C1=C(CN2CCc3ccccc32)NC(=O)NC1c1ccc(Cl)cc1` (stereo not drawn), -0.5% (inactive); for `O=c1[nH]c(=S)[nH]c(O)c1/C=C1\C=Nc2ccccc21`, -1.2% (inactive).
To `O=S(=O)(c1ccccc1)N(Cc1cccc(F)c1)c1ccccc1` belongs 65.4% (active); to `CC(=O)Nc1ccc(NC(=O)CSc2nnnn2C2CCCCC2)cc1`, -2.8% (inactive); to `Cc1ccc(C(C)C)c(OCc2nnc(SCC(=O)Nc3nccs3)n2C)c1`, 1.2% (inactive).
In the case of `COc1ccccc1CCNC(=O)c1c(C)nn(CC(C)C)c1Cl`, the inhibition was -1.6% (inactive).
For `CCOc1cnc(-c2c(-c3ccccc3Cl)noc2C)o1` the value was 1.2% (inactive); for `O=C(Cn1nnc(-c2ccc(CN3CCOCC3)cc2)n1)NC1CCCCC1`, -4.2% (inactive).
To `COc1cccc(NC(=O)C2C(c3ccccc3)C2(Cl)Cl)c1` (stereo not drawn) belongs 83.9% (active).
For `O=C(Cc1ccc(NC(=O)C2CCCN(C(=O)CCc3ccccc3)C2)cc1)Nc1ccc(C(=O)N2CCOCC2)cc1` (stereo not drawn) the value was -2% (inactive); for `Cc1nc2ccc(C(=O)N(C)CC3CCCN(CCc4ccc(Cl)cc4)C3)cc2[nH]1` (stereo not drawn), 6.7% (inactive); for `O=C(NCc1cccc(C(F)(F)F)c1)c1ccc2sc(COCCO)nc2c1`, 2.2% (inactive).
In the case of `COc1ccccc1CNc1nc(Nc2ccccc2Cl)c2sccc2n1`, the inhibition is 2% (inactive).
To `O=S(=O)(N/N=C\c1cccn1-c1ccccc1)c1ccc2ccccc2c1` belongs -0.4% (inactive); to `Cc1ccc(S(=O)(=O)N2CCN(C(=O)c3cc(S(=O)(=O)N4CCOCC4)ccc3F)CC2)cc1`, -3% (inactive).
For `CCC(C)CN1C(=O)CN(S(C)(=O)=O)CC1(C)C(=O)Nc1ccc2c(c1)OCCO2` (stereo not drawn) the value was -2% (inactive).
To `CCCNC(=O)C[C@@H]1CC[C@@H]2[C@H](COC[C@H](O)CN2C(=O)c2cc(Cl)cc(Cl)c2)O1` belongs -2.9% (inactive); to `O=C(NCc1ccccc1)C(c1ccccc1)N(C(=O)c1csnn1)c1ccc(F)cc1` (stereo not drawn), 56.4% (active).
On to `CCOc1cc(/C=N/NC(=O)CN2CCCCC2)ccc1O`, for which the inhibition is 3.8% (inactive).
For `CC1CCC(CN2CCN=C2N(C)C)CC1` (stereo not drawn), the inhibition was 8.2% (inactive).
To `O=C(Cn1c[n+](CC(=O)c2ccc([N+](=O)[O-])cc2)cn1)c1ccc([N+](=O)[O-])cc1` belongs 0.3% (inactive) and 0% (inactive); to `COc1ccc2c(c1)C(=C(C#N)C#N)C(=O)N2CCc1ccccc1`, 97.9% (active).
To `Cc1nn(-c2ncc(C(F)(F)F)cc2Cl)c(=O)n1-c1ccccc1` belongs -0.5% (inactive); to `COc1ccc(-c2cc(C(=O)N(C)Cc3ccccc3)c3ccccc3n2)cc1`, 74.5% (active); to `Cc1cc(C)cc(NC(=O)NC2CCN(CC(=O)Nc3cccc(Cl)c3C)CC2)c1`, 9.3% (inactive).
To `O=C(O)C(F)(F)C(NCc1ccccc1)c1ccccc1` (stereo not drawn) belongs 2.5% (inactive); to `CC(=O)OCC(=O)C1(O)CCC2C3CC(C)C4=CC(=O)CCC4(C)C3C(O)CC21C` (stereo not drawn), -8.4% (inactive).
With `COc1cc(NC(=O)C2CC(c3ccccc3O)=NO2)c(OC)cc1Cl` (stereo not drawn), the inhibition is -9.5% (inactive).
For `COc1ccc(OC)c(NC(=O)CN(C)CCOc2ccc(Br)cc2)c1` the value was 93.7% (active).
For `CCCCCC(O)(CCN1CCCCC1)c1ccccc1` (stereo not drawn) the value was 1.7% (inactive); for `CCOC(=O)CN1CC23C=CC(O2)C(C(=O)Nc2ccc(F)cc2)C3C1=O` (stereo not drawn), 1.3% (inactive); for `Cc1nc(C(=O)Nc2ccc(Cl)cc2)sc1C1(C)CC(c2ccccc2)=NO1` (stereo not drawn), 1.2% (inactive).
To `CCOC(=O)C1(C)CCCN(C(=O)c2cccc(Cl)c2)C1` (stereo not drawn) belongs 1.7% (inactive).
In the case of `Cc1cc2nc3n(c2cc1C)CC1CC(C(=O)NCCC(C)C)N(C)C31` (stereo not drawn), the inhibition was -4.6% (inactive).
To `O=C(NC(=O)c1ccccc1N1CCCCC1)Nc1ccc(Br)cc1` belongs 84.6% (active); to `COC(=O)CCc1sc(Nc2ccc(Br)cc2)nc1-c1ccc(OC)cc1`, 7.1% (inactive).
For `Nc1nc(SCc2ccc([N+](=O)[O-])cc2)c2ncn(C3OC(CO)C(O)C3O)c2n1` (stereo not drawn) the value was -2.7% (inactive); for `COCCNC(=O)C(c1ccc(O)cc1)N(C(=O)CCC(=O)Nc1nccs1)c1ccc(C)cc1` (stereo not drawn), -4.4% (inactive); for `CCC(=O)Nc1c(C)n[nH]c1C`, -0.1% (inactive).
With `Cc1ccc(C)c(NC(=O)CCC(=O)N/N=C2/CC(=O)CC(C)(C)C2)c1`, the inhibition was 3.3% (inactive).
For `CCOC(=O)CSc1nc2c(c(=O)n(Cc3ccccc3Cl)c(=O)n2C)n1C` the value was -0.4% (inactive); for `OCCn1c(-c2ccccc2)csc1=Nc1ccccc1`, -1.3% (inactive).
For `Cc1cc(C)cc(N(CC(=O)NCCSCc2ccco2)S(C)(=O)=O)c1` the value was -4.7% (inactive).
As to `CCOC(=O)C1=C(C)N(C[C@@H]2CC[C@@H](Cc3ccc(-c4ccccc4)cc3)O2)C(=O)NC1c1ccc([N+](=O)[O-])cc1` (stereo partly drawn), the inhibition was 1.6% (inactive).
As to `CN(C)C(CNC(=O)c1ccc(OCc2cn3ccccc3n2)cc1)c1ccco1` (stereo not drawn), the inhibition was -4.3% (inactive).
To `Cc1cccc(OCC(O)Cn2c(=N)n(CCN3CCOCC3)c3ccccc32)c1` (stereo not drawn) belongs 1.7% (inactive); to `O=S(=O)(Nc1ccc(O)c2ccccc12)c1ccc(OC(F)(F)F)cc1`, 60.2% (active).
Regarding `O=C(NCC1CCCO1)C1CCN(C2CCN(C(=O)C3CCCCC3)CC2)CC1` (stereo not drawn), the inhibition was 1.8% (inactive).
To `Brc1ccccc1C1Nc2cccc3cccc(c23)N1` belongs 72.2% (active); to `OC(COCC1COc2ccccc2O1)CN1CCN(c2ccc(F)cc2)CC1` (stereo not drawn), -15.5% (inactive); to `NS(=O)(=O)c1cc(Cl)c(Cl)c(S(N)(=O)=O)c1`, 0.8% (inactive).
Consider `CN1CCN(NC(=O)Nc2ccc(Br)cc2)CC1`, for which the inhibition was -2% (inactive).
On to `COc1ccc(C2CC(c3cccs3)=NN2C(=O)CSc2nnc(N)s2)cc1OC` (stereo not drawn), for which the inhibition is -3.2% (inactive).
To `CC(=O)c1cccc(-c2cnc3c(NC=O)cc(-c4ccccc4Oc4ccccc4)cn23)c1` belongs 13.9% (inactive).
To `CNc1nc2c(C)cccn2c(=O)c1C=Nc1ccc(OC)cc1` belongs -1.8% (inactive).
For `Oc1ccccc1-c1cc(-c2ccc(Cl)cc2)n[nH]1` the value was 92.9% (active); for `COCCn1c(C)cc(C(=O)COC(=O)/C=C/c2cccc(OC)c2)c1C`, -3.8% (inactive); for `Cc1cccc(NC(=O)c2cccc(C(=O)Nc3cccc(C)c3C)n2)c1C`, -1.9% (inactive).
Turning to `CCN(CC)S(=O)(=O)c1ccc(NC(=O)CN(c2cccc(F)c2)S(C)(=O)=O)cc1`, the inhibition was -6% (inactive).
To `CCN1CCN(CCNC(=O)c2ccc(/C=C3/Sc4ccccc4N(Cc4cccc(C)c4)C3=O)cc2)CC1` belongs 86.2% (active).
As for `CSc1nc2sc3c(c2c(=O)[nH]1)CCc1ccccc1-3`, the inhibition was -6.9% (inactive).
Turning to `O=C(CC1C(=O)NCCN1Cc1ccc(-c2ccccc2)cc1)NCC1CCOCC1` (stereo not drawn), the inhibition was 1.1% (inactive).
For the molecule `CCOc1ccc(Cl)cc1-c1cc(C(=O)NCc2cccs2)[nH]n1`, the inhibition was 66.5% (active).
For `C#CCOc1ccc(/C=C2/C(=O)ON=C2C)cc1OCC` the value was -12.5% (inactive); for `COc1ccccc1N1CCN(c2ccc([N+](=O)[O-])nc2)CC1`, -3.5% (inactive); for `O=C(Nc1ccc(Cl)cn1)c1ccccc1-c1ccccc1`, -5.1% (inactive).
As to `CC1CC(C)CN(CCOc2cccc3ccccc23)C1` (stereo not drawn), the inhibition is 7.6% (inactive).
For `Cc1ccc(NC(=O)Nc2cc(-c3ccccc3)nn2C)cc1Cl` the value was 3% (inactive); for `Cc1oc(-c2ccccc2Cl)[n+]([O-])c1C`, 58.5% (active); for `O=C(CSc1nnc(-c2ccoc2)o1)N1CCOCC1`, -6.6% (inactive).
For `COc1cccc(-c2sc3ccc(OC)cc3c2-c2ccc(OCCN3CCCCC3)cc2)c1` the value was 14.7% (inactive); for `COCCCn1c(SCC(=O)Nc2oc(C)c3c(C)n[nH]c(=O)c23)nc2sc3c(c2c1=O)CCC3`, -0.6% (inactive).
For `CC1C(=O)Nc2ccccc2N1C(=O)c1ccc(F)cc1F` (stereo not drawn) the value was -3.6% (inactive); for `COc1ccc(Cl)cc1C(=O)OCC(=O)NCc1cccs1`, 20.4% (inactive).
As for `CC(C)c1ccc(-c2nn[nH]n2)cc1`, the inhibition was 21.6% (inactive).
For `CC(C)c1ccccc1OCC(O)CN(CC(O)COc1cccc2ccccc12)C(C)C` (stereo not drawn) the value was 73.4% (active).
For `COc1ccc(NC(=O)Cn2ncn3c(cc4ccccc43)c2=O)c(OC)c1OC` the value was -1.7% (inactive).
